# In the library only some 2.3% were active in any assay of this set; here they are far more common.
# CHRM1 agonist: human M1 muscarinic receptor agonists, primary screen, Fluo-8 calcium fluorescence, CHO-K1 cells, HTS | Muscarinic acetylcholine receptor M1 (Homo sapiens), P11229 | CHO-K1 hM1, agonist mode; 0% DMSO, 100% acetylcholine EC100 | AID 588814, 2011 | activation, % at 3 µM | 0.33% of 360,000 active;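 active = activation above the run's mean compound activation plus 3 SD, cut at about 16% in these data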;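 note: peak over basal fluorescence ratio within a 140 s kinetic read after compound addition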
# Target sequence (P11229 whole entry, looked up): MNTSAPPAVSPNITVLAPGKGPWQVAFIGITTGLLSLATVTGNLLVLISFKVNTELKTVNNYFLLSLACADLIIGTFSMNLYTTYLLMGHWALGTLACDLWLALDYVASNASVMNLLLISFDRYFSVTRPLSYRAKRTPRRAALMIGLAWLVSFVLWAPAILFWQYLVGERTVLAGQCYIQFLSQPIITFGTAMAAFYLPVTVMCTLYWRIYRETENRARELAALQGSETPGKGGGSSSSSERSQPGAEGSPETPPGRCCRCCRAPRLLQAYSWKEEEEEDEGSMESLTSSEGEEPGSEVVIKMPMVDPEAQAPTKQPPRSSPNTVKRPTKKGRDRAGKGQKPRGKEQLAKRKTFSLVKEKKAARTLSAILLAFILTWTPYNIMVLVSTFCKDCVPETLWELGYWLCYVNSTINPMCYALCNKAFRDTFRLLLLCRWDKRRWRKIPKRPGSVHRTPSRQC
# M1 PAM: human M1 muscarinic receptor positive allosteric modulators, primary screen, CHO-K1 cells, Fluo-8 calcium fluorescence, 1536-well. CHO-K1 hM1, ACh EC20; 0% = ACh EC20, 100% = maximal ACh. activation, % at 3 µM. 0.088% of 360,000 active; in the data active = activation above about 19%, passing the limit was not always enough
# CHO-K1 Ca antag: M1 antagonist counterscreen hit in parental CHO-K1 cells; ATP-induced calcium, Fluo-8 fluorescence; inhibition, % at 3 µM; 0.6% of 360,000 active; AID 602250;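 active = inhibition above a per-plate cutoff, the plate's mean sample inhibition plus 3 SD, cut at about 24% in these data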;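 note: 0% = DMSO plus EC80 ATP and 100% = DMSO alone without ATP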
# M1 PAM parental: nonselective calcium activators in parental CHO-K1 cells, primary screen, counter-screen for M1 PAM project, cell-based, Fluo-8 calcium fluorescence, full deck, 1536-well. ATP EC20; 0% at ATP EC20, 100% at ATP max. AID 602247, 2012. activation, % at 3 µM. 0.02% of 360,000 active;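 active = activation above the run cutoff, the mean activation of all test compounds plus 3 SD, cut at about 40% in these data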;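 note: peak over basal fluorescence ratio in a 140 s read after ATP addition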
# M1 antag: human M1 muscarinic receptor antagonists, primary screen, CHO-K1 cells, Fluo-8 calcium fluorescence, 1536-well; Muscarinic acetylcholine receptor M1 (Homo sapiens), P11229; inhibition, % at 3 µM; AID 588852, 2011; 1.3% of 360,000 active; CHO-K1 hM1, ACh EC80 antagonist;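 active = percent inhibition above its own plate's cutoff, namely the mean of that plate's compound wells plus 3 SD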;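 note: peak over basal fluorescence ratio during 140 s after agonist addition; 0% = ACh EC80 plus DMSO and 100% = DMSO alone without agonist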
# M1 ag parental: counter-screen for M1 agonists: effect in parental CHO-K1 cells; activation, % at 3 µM; AID 602248, 2012; 0.48% of 360,000 active; Fluo-8 calcium fluorescence; scaled to maximal ATP response, vehicle zero; in the data active = activation above about 15%;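 note: untransfected CHO-K1 host cells lacking M1 receptor as counterscreen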
# The depositor's hits bear a star; nt = no result shown.
SMILES,CHRM1 agonist,M1 PAM,CHO-K1 Ca antag,M1 PAM parental,M1 antag,M1 ag parental
CCn1c(NCc2ccccn2)nc2ccccc21,-2.0,4.8,24.0*,-8.3,0.6,-0.3
Cc1cccc(OCCCC(=O)N2CCCCCC2)c1C,-4.6,7.0,-12.8,9.7,-20.8,0.7
CCCC1C2CN(C(C)C)CC=C2C(C#N)=C(N)C1(C#N)C#N (centres undefined),-1.2,-20.1,4.8,5.8,38.1*,4.4
COc1ccc(CNC(=O)COC(=O)c2[nH]c(C)c(C(C)=O)c2C)cc1OC,-0.5,-0.2,-14.4,10.5,5.6,0.6
CCCCN(C)c1c(C)nc2ccc(C(=O)NCCOc3ccc(OC)cc3)cn12,-0.7,-20.0,29.6*,-13.5,38.7*,13.9
CCN(CC(=O)Nc1ccc(NC(C)=O)cc1)C(=O)C1(c2ccccc2)CC1,-2.1,6.0,-7.2,-6.9,8.9,0.9
COc1cc(Cl)c(CN2CCC(CO)(CCOc3ccccc3)CC2)cc1OC,-6.8,-0.5,-5.3,14.8,-4.0,2.6
Cc1ccc2c(c1)nnn2C1CCN(S(C)(=O)=O)CC1,0.2,8.9,23.9*,-5.9,1.7,-0.4
Cc1c(Br)c([N+](=O)[O-])nn1C(C)C(=O)N1CCc2ccccc2C1 (centres undefined),-5.8,-23.5,-6.1,6.5,72.6*,3.4
CCN1CCN(C(=O)c2cc3cc(F)ccc3[nH]2)CC1,-6.3,8.7,33.8*,-28.7,-9.4,-0.5
CCN(CC#CCC1(O)c2ccccc2-c2ccccc21)CCO,-6.7,-1.0,-11.9,21.1,-1.1,1.8
c1ccc(-c2ccccc2OCCOCCN2CCCCC2)cc1,-8.5,-13.8,-5.8,15.8,18.8,1.3
COc1ccc(NC(=O)c2ccc(COc3ccccc3)o2)c(OC)c1,-2.2,-3.0,-14.2,42.3*,-15.5,1.6
N/C(Cc1ccc(Cl)cc1)=N\OC(=O)c1ccccc1,-4.2,-2.0,-7.1,19.0,-10.1,0.6
OCCCCCNc1ncnc2ccccc12,0.1,-6.0,3.5,3.4,13.9,15.4*
Cc1cccc(N2CCN(C(=O)C3CC(=O)N(c4ccc5c(c4)OCCO5)C3)CC2C)c1 (centres undefined),2.0,-17.9,-0.8,-3.1,29.9*,11.2
CN1CCN(c2ccc(NC(=O)COc3ccccc3Cl)cc2)CC1,-6.3,-2.3,-3.5,8.4,-34.6,1.1
Cc1ccnc(N/C=C(\C#N)c2nc(-c3cccc(Br)c3)cs2)c1,161.4*,-22.8,38.9*,-14.4,43.2*,84.5*
O=C(c1ccc(-n2cncn2)c([N+](=O)[O-])c1)N1CCN(S(=O)(=O)c2ccc(Cl)cc2)CC1,-3.6,9.6,-18.6,13.7,-11.6,2.3
COc1ccc(C(CC(=O)c2ccc(C)cc2)Nc2ccc([N+](=O)[O-])cc2)cc1 (centres undefined),-8.5,-7.1,14.2,17.6,8.8,15.4*
CO/N=C\CC(=O)Nc1ccc(Cl)cc1Cl,-5.9,-0.3,13.5,-8.2,1.5,-0.6
CCC1(c2ccc(F)cc2)NC(=O)N(CC(=O)N2c3ccccc3NC(=O)CC2C)C1=O (centres undefined),-1.1,9.9,9.5,-13.4,-6.2,-0.5
Cn1c2ccccc2c2cc(/C=N/NC(=O)c3cc(O)ccc3O)ccc21,-0.1,-11.6,24.4*,-23.0,29.9*,-0.2
N#C/C(=C\c1ccc[nH]1)C(=O)N1CCCCC1,-3.4,7.3,-11.1,8.0,-15.1,0.7
Cc1c(Cl)cccc1NC(=S)N1CCC(N(C)CC2CCCO2)CC1 (centres undefined),-4.5,9.8,0.2,-1.9,-3.9,0.4
SMILES,CHRM1 agonist,M1 PAM,CHO-K1 Ca antag,M1 PAM parental,M1 antag,M1 ag parental
CC(=NNc1nc2ccccc2o1)c1cc2ccccc2cn1,-1.7,3.9,17.0,-5.3,3.2,2.1
Cc1cccc(NC(=O)CSc2nc3ccccc3c3nc(CCc4c(C)n[nH]c4C)nn23)c1,-1.1,-13.5,20.4,6.8,50.7*,4.6
COc1ccc(-c2c[n+]3c(n2-c2ccccc2)CCCCC3)cc1,-10.9,-1.4,-3.4,16.1,6.6,0.2
CCOC(=O)C1(CCOc2ccccc2)CCN(Cc2cccc(OC)c2OC)CC1,-1.7,-23.7,19.9,-18.6,41.7*,8.7
COC(=O)c1[nH]c2ccccc2c1NC(=O)CNC1CCCCC1,1.5,-11.8,4.8,9.7,37.7*,4.9
O=C(NCc1ccco1)Nc1nnc([C@H]2C[C@H](O)[C@@H](CO)O2)s1,-1.2,0.8,0.7,-5.2,-7.3,0.1
O=C(CN1C(=O)NC2(CCCC2)C1=O)NNC(=O)c1ccc(Br)cc1,1.8,29.7*,-1.4,2.6,-21.7,0.1
Cc1ccc(CS(=O)(=O)c2ncc(Cl)c(C(=O)Nc3ccc(OC(F)F)cc3)n2)cc1,-2.6,1.6,23.8*,-27.8,15.6,-0.7
CN(C)c1ccc(C(CNC(=O)c2ccco2)N2CCCC2)cc1 (centres undefined),-13.6,-5.1,-6.3,-10.0,3.1,0.1
C[C@@H]1CN([C@H](C)CO)C(=O)CCCn2nncc2CO[C@H]1CN(C)Cc1ccc(-c2ccccc2)cc1,-11.2,-6.0,9.6,-11.0,-1.4,-0.2
O=C(Nc1cccc(-c2cnc3ccccc3n2)c1)c1cccc(NC(=O)c2ccco2)c1,1.8,-14.9,31.2*,8.1,35.0*,4.4
Cc1ccc2c(c1)C(=O)C(=O)N2CCCOc1ccccc1C,0.2,10.1,-18.6,20.5,-7.6,3.5
CCOc1cc(/C=C\[N+](=O)[O-])ccc1OCC(=O)Nc1ccccc1C,4.1,25.6*,-2.0,11.0,-9.0,0.6
Nc1ccc(S(=O)(=O)Nc2nc(-c3ccccc3)cc(-c3ccccc3O)n2)cc1,20.3*,1.5,-7.5,12.9,-13.3,2.4
COc1cc(/C=C/C(=O)NC(=O)c2ccccc2O)ccc1O,-2.0,8.2,-6.9,1.3,-5.1,1.0
CCN(CC)S(=O)(=O)c1ccc(C(=O)NCC(=O)NCCCc2ccccc2)cc1,-2.5,2.8,2.0,-8.0,-1.2,1.2
